Data reported in PubChem BioAssay (NCATS).
Inconclusive results are not listed. A number with no mark means an inactive call. Activity calls are given as the source filed them. Calls follow the shape of the full dose curve.

biological target: Peroxisome proliferator-activated receptor delta (Homo sapiens) (UniProt Q03181); assay: qHTS assay for small molecule agonists of peroxisome proliferator-activated receptor delta signaling (AID 588534); details: HEK293T PPARdelta-UAS-bla, beta-lactamase ratio, 18 h; series mostly up to 76.7 µM; activation: at the top concentration;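 also: 0% = DMSO basal wells and 100% = positive control agonist at 10 µM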
Excerpt: NIH Chemical Genomics Center [NCGC] U.S. Environmental Protection Agency [EPA] National Institutes of Environmental Health Sciences [NIEHS] National Toxicology Program [NTP] NCGC Assay Overview The Peroxisome proliferator-activated receptors (PPARs) are lipid-activated transcription factors of the nuclear receptor superfamily with three distinct subtypes namely PPAR alpha, PPAR delta (also called PPAR beta) and PPAR gamma. All these subtypes heterodimerizes with Retinoid X receptor (RXR) and have different physiological functions. […] This role of PPAR delta implicates the potential use of its ligands in the treatment of metabolic disorders.
Compounds were screened in a titration series in 1536-well format. […] Concentration-response titration points for each compound were fitted to the Hill equation yielding concentrations of half-maximal stimulation (EC50) and maximal response (efficacy) values. qHTS protocol for PPAR-delta beta-lactamase assay in agonist mode [Step] [Parameter] [Value] [Description] 1. Reagent; 6 uL; 4000 cells/well 2. Incubation; 37 C for 5 hrs 3. Compounds; 23 nL; 0.59 nM to 92 uM 4. […] Incubation; 37 C for 18 hrs 6. Detection reagent; 1 uL of CCF4-dye 7. Incubation; RT for 2 hrs 8. Detection; Fluorescence; Envision plate reader

Peroxisome proliferator-activated receptor delta (Homo sapiens), sequence (Q03181 whole entry, looked up): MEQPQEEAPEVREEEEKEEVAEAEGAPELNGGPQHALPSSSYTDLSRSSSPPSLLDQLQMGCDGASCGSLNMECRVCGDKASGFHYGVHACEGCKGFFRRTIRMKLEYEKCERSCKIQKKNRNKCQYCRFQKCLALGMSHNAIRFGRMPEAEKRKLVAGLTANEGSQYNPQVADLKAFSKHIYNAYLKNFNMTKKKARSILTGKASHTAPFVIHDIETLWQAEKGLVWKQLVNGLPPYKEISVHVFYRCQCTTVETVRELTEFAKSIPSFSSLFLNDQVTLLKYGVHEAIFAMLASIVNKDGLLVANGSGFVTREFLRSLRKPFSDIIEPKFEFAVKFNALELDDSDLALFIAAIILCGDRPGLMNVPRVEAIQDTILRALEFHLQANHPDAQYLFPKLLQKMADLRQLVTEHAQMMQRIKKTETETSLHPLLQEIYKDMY

| SMILES | activation | outcome |
| --- | --- | --- |
| O=C(O)/C=C\C(=O)O | 7.55% |  |
| CCCC(C)(COC(N)=O)COC(N)=O | 1.97% |  |
| O=C1c2c(O)cccc2Cc2cccc(O)c21 | 3.65% |  |
| COP(=S)(OC)SCN1C(=O)c2ccccc2C1=O | -10.7% |  |
| Oc1ccc(Cl)cc1 | 9.11% |  |
| CCCCOC(=O)CC(CC(=O)OCCCC)(OC(C)=O)C(=O)OCCCC | 0.765% |  |
| Nc1ccc([As](=O)(O)O)cc1 | 2.38% |  |
| NCCNCCNCCNCCN |  | inactive |
| CC(=O)c1ccc(S(=O)(=O)NC(=O)NC2CCCCC2)cc1 |  | inactive |
| Cc1c(C(=O)NCCO)[n+](=O)c2ccccc2n1[O-] | 4.71% |  |
| NNC(=O)c1ccncc1 | 4.67% |  |
| CC(O)C(=O)O (stereo not given) | 5.68% |  |
| O=C1c2ccccc2C(=O)c2ccccc21 | -3.17% |  |
| O=C(N[C@H](CO)[C@H](O)c1ccc([N+](=O)[O-])cc1)C(Cl)Cl |  | inactive |
| COc1c2occc2cc2ccc(=O)oc12 |  | inactive |
| NC(=O)c1cnccn1 | 12.3% |  |
| Cn1c(=O)c2[nH]cnc2n(C)c1=O | 5.3% |  |
| NC(=O)N1c2ccccc2C=Cc2ccccc21 |  | inactive |
| Nc1nc(Cl)nc2c1ncn2[C@H]1C[C@H](O)[C@@H](CO)O1 | -13% |  |
| CCCCCCCCCCCCCCCCO | 0.111% |  |

| SMILES | activation | outcome |
| --- | --- | --- |
| O=C(O)c1cc(O)c(O)c(O)c1 | 10.6% |  |
| CCCCCCCC(=O)OCC(COC(=O)CCCCCCC)OC(=O)CCCCCCC | -2.47% |  |
| Nc1ccccc1 | 11.5% |  |
| C[C@]1(O)CC[C@H]2[C@@H]3CCC4=CC(=O)CC[C@]4(C)[C@@]3(F)[C@@H](O)C[C@@]21C | -4.57% |  |
| Cc1ncc(CO)c(CO)c1O | -3.35% |  |
| CC(=O)OCC(COC(C)=O)OC(C)=O |  | inactive |
| COc1ccc(C(=O)c2ccccc2)c(O)c1 |  | inactive |
| Cc1ccc(C(C)C)c(O)c1 | -5.67% |  |
| Cc1cc(C)nc(NS(=O)(=O)c2ccc(N)cc2)n1 |  | inactive |
| C[C@]12CCC(=O)C=C1CC[C@@H]1[C@@H]2CC[C@]2(C)C(=O)CC[C@@H]12 | -6.16% |  |
| Clc1ccc(C(c2ccc(Cl)cc2)C(Cl)(Cl)Cl)cc1 | -10.5% |  |
| Nc1ccc(S(N)(=O)=O)cc1 | -5.42% |  |
| Cc1noc(NS(=O)(=O)c2ccc(N)cc2)c1C |  | inactive |
| O=C(c1ccccc1)c1ccccc1 |  | inactive |
| Oc1ccccc1 |  | inactive |
| CCCCOC(=O)c1ccc(N)cc1 | 0.69% |  |
| Cc1cc(=O)[nH]c(=S)[nH]1 | 1.21% |  |
| NCCc1ccc(O)cc1 | -1.63% |  |
| COc1cc(C=O)ccc1O |  | inactive |
| O=C(O)CCCCC(=O)O | 3.39% |  |
